Assay outcomes: PubChem BioAssay, National Center for Advancing Translational Sciences (NCATS)
The list is not random: actives were taken first. Their share in the collection is about 19%.
IL-1B inflam inh = inflammasome signaling inhibition, IL-1 beta readout | AID 743279 | THP-1 LPS/ATP IL-1B secretion, AlphaLISA, 16 h; hits give low values | activity change, % at 57.5 µM | 360,000 tested, 4.7% active; in the data active = activity change below about -50%; inconclusive = mostly about -30% to -49%
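THP-1 cells pretreated 1 hr with compounds (up to 57.5 uM final), then stimulated with LPS (250 ng/mL final) plus ATP (1.25 mM final); secreted IL-1B measured by AlphaLISA after 16 hr, decreased signal indicating inhibition.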
HT1080-NT tox = kills 2HG-producing HT-1080-NT fibrosarcoma cells; 360,000 tested, 1.6% active; HT-1080-NT fibrosarcoma viability, CellTiter-Glo ATP luminescence, 48 h; Potency, µM (titrated, usually from 46.1 µM), inactives show top-dose activity, negative = less viability, actives largely listed as cytotoxic;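 also: NT is the 2HG producing partner of a matched IDH1 knockdown line; potency is read from the fitted curve at half-maximal effect; 0% = DMSO-treated cells and -100% = media-only wells without cells; nearly all actives have a fitted effect of over 55% in size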
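HT-1080-NT; 750 cells/well; 5% FBS RPMI; 48 h compound, 37 degrees C; CellTiter-Glo luminescence; curve fitting and curve-class assignment.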
HT1080 IDH1KD tx = toxicity to HT-1080 IDH1 knockdown cells (counter line). 360,000 tested, 2% active. HT-1080 IDH1 knockdown viability, ATP luminescence, 48 h. Potency, µM (titrated, usually from 46.1 µM), without a hit: top-dose activity, negative = toxicity, usual class: cytotoxic;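 also: potency is read from the fitted curve at half-maximal effect; 0% = DMSO wells and -100% = cell-free medium wells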
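Assay cells: HT-1080 with IDH1 knockdown, 750 per well, RPMI/5% FBS. Exposure: 48 h at 37 °C following 2 h pre-incubation. Read: CellTiter-Glo luminescence; fitted concentration-response, curve class assigned.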
DT40 TDP1 no CPT = qHTS for Inhibitors of human tyrosyl-DNA phosphodiesterase 1 (TDP1): qHTS in cells in absence of CPT; 420,000 tested, 15% active; DT40 Tdp1-/- hTDP1 cells, no CPT, ATP luminescence, 48 h; Potency, µM (series often up to 46.2 µM), without a hit: at the top dose activity change, negative = growth inhibition, hits mostly inhibitors; also: potency is read from the fitted curve at half-maximal effect; nearly all actives have a fitted effect of over 55% in size
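Chicken DT40 Tdp1-/- cells stably complemented with human TDP1 were seeded at 400 cells/well with DMSO in place of 20 nM camptothecin. After compound pinning, cells grew at least 48 hr at 37 °C; viability read by CellTiter-Glo luminescence.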
DT40 TDP1 CPT = growth inhibition of DT40 Tdp1-/-;hTDP1 cells with camptothecin (screen for TDP1 inhibitors) | chicken DT40 Tdp1-/-;hTDP1 cells + 20 nM CPT, ATP luminescence, 48 h | Potency, µM (highest dose often 46.2 µM), inactives show at the highest dose activity change, negative = growth inhibition, hits mostly inhibitors | 420,000 tested, 12% active | AID 686979; also: potency is read from the fitted curve at half-maximal effect; nearly all actives have a fitted effect of over 55% in size
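Cell growth measured by CellTiter-Glo luminescence after a minimum 48 h, 37 C compound exposure with 20 nM CPT in Tdp1-knockout DT40 cells stably expressing hTDP1, seeded 400/well; qHTS titration format.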
Numbers without * were called inactive; i = inactive; ? = inconclusive; . = no result given; [ ] = remark or other dose. Unless noted, calls follow the shape of the dose curve; as a rule, active = well fitted curve in the direction sought with a large enough effect; inconclusive = small, poorly fitted or top-dose-only effect, or another doubt; inactive = no such curve, though single readings can be large; an effect the other way counts as inactive or inconclusive. Unless noted, % is scaled to controls: 0 for no effect and ±100 for the full control effect.

SMILES	IL-1B inflam inh	HT1080-NT tox	HT1080 IDH1KD tx	DT40 TDP1 no CPT	DT40 TDP1 CPT
CCCCNC(=O)C[C@@H]1C[C@@]2(C(=O)OCC)CCCC=C2N(Cc2ccc3c(c2)OCO3)C1=O	-11	-3%	-1%	21µM*	?
CCn1c(/C=C/c2ccc(F)cc2)nc2ccccc2c1=O	.	0%	-1%	?	?
O=S1(=O)C=CC(Sc2nc3ccccc3[nH]2)C1 (centres undefined)	50	6%	12%	21µM*	13µM*
CCn1c(=N)n(CC(=O)c2ccc(Br)s2)c2ccccc21	0	?	?	?	?
O=C(c1ccc(N2CN(C(=O)c3ccco3)c3nc4ccccc4nc32)cc1)N1CCOCC1	-59*	?	3%[9.24 µM]	23µM*	13µM*
COc1ccc(-c2[nH]c3ccccc3c2SCCN)cc1	-59*	-10%	-28%	?	?
O=C(CC1N=C2c3ccccc3N=C(SCc3ccccc3F)N2C1=O)NCCc1ccccc1 (centres undefined)	.	.	.	21µM*	21µM*
C/C(=N\NC(=O)c1c(C)nc2ccccn12)c1ccc(O)cc1O	119	?	?	3.7µM*	3.7µM*
COc1ccc(C(=O)CNc2cccc(F)c2)cc1	-12	8%	9%	-11%	-15%
CCS(=O)(=O)c1ccc2oc(SCC(=O)NC(C)C3CC4CCC3C4)nc2c1 (centres undefined)	0	-2%	-7%[9.24 µM]	16µM*	?
CC(C)(C)C1CCc2nc(NC(=O)COc3ccc(F)cc3)sc2C1 (centres undefined)	.	.	.	21µM*	?
OCCNc1nc(-c2cccnc2)nc2ccccc12	-21	2%	0%[9.24 µM]	-18%	-32%
COc1ccc(-c2nonc2NC(=O)c2ccco2)cc1OC	12	1%	0%	-12%	0%
COC(=O)[C@]12CCCCC=C1N(CCc1ccc(OC)c(OC)c1)C(=O)[C@H](CC(=O)NCC1CCCCC1)C2	?	-14%	-17%	?	?
O=C(NCc1ccccc1)c1cc(C2CCCCN2C(=O)c2cccs2)on1 (centres undefined)	-16	-4%	0%	?	18µM*
CC(C)Oc1ccccc1C1C=C(C(=O)O)Nc2ncnn21 (centres undefined)	.	.	.	-2%	4%
COc1cc(/C=N/Nc2ccccc2)ccc1OC(=O)c1cccs1	6	-25%	?	-2%	-7%
COc1cc(OC)cc(-c2noc(-c3csc([C@@H]4O[C@H](CO)[C@H](O)[C@H](O)[C@H]4O)n3)n2)c1	-10	-9%	-3%	-10%	0%
O=C(NCCN1CCC(Cc2ccccc2)CC1)C1CCN(S(=O)(=O)N2CCC3(CC2)OCCO3)CC1	-2	-4%	-15%	18µM*	15µM*
CN(C)CCNc1ccc(-c2nn(C)c(=O)c3ccccc23)cc1[N+](=O)[O-]	-4	-2%	15%	23µM*	?
COC1CC(NC(C)=O)C(OC(=O)c2ccccc2)C(CBr)O1 (centres undefined)	19	9%	8%	-11%	-12%
CCOC(=O)[C@]12CCC=C1N(Cc1ccccc1)C(=O)[C@H](CC(=O)NCCC(C)C)C2	0	22%	8%	?	21µM*
Cc1ccc(Cl)cc1N1CCN(C(=O)COc2ccc(S(=O)(=O)NC(C)C)cc2)CC1	-11	-15%	-17%	18µM*	13µM*
O=C(Nc1ccccc1C(=O)O)c1ccc(Br)o1	31	-25%	?	-3%	-1%
COc1ccc(NC(=O)CN(C)CC(=O)Nc2sc3c(c2C#N)CCC3)cc1	-27	-6%	-3%	-14%	-24%
CC(C)c1ccc(OCC(=O)NNC(=O)c2cnccn2)cc1	.	-2%	5%	?	?
CCC(C)(C)n1nnnc1C(c1ccc(O)c(OC)c1)N1CCN(c2nc3ccccc3s2)CC1 (centres undefined)	15	6%	2%	16µM*	?
COc1cc2nc(CC(O)c3nc4cc(OC)c(OC)cc4[nH]3)[nH]c2cc1OC (centres undefined)	.	.	.	6.3µM*	7.1µM*
